Bioassay records as filed in PubChem.
ERG Ets-DNA blk = qHTS for Small Molecule Inhibitors of the ERG Ets/DNA interaction | fluorescence polarization, His-ERG Ets domain / labelled DNA | hit rate 0.028% among 370,000 | AID 624246, 2012 | Potency, µM (highest dose often 76.9 µM), for inactives: at the top dose FP activity, negative = inhibition, actives largely listed as inhibitors; active means well fitted inhibition curve with a large enough effect in the polarisation, with a control signal flat; inconclusive means small, poorly fitted or top-dose-only effect, or effect the other way, or a change in a side signal; inactive means no such curve, though single readings can be large or run the other way; the % refers to the polarisation;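 further: polarization taken with two DNA probes labelled with fluorescein and Texas red; potency means the concentration at half of the fitted maximal effect; % of control where 0% means no effect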
Target sequence (P11308 whole entry, looked up, the tested form may be a part): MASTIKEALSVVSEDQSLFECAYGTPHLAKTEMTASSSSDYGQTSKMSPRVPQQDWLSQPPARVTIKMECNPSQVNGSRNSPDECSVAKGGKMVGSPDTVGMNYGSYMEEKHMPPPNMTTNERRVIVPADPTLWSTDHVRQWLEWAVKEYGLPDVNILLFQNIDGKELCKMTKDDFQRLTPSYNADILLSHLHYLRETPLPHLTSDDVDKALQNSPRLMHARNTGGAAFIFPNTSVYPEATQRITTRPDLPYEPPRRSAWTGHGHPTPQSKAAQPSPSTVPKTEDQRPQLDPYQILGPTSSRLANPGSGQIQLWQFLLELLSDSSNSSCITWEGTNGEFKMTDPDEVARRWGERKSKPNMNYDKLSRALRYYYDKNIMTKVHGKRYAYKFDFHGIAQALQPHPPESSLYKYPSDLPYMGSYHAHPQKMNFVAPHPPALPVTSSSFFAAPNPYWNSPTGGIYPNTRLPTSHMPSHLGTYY
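His-tagged ERG Ets domain (1 uM in the protein solution; 300mM KCl, 50mM Tris-HCl, 1mM EDTA, 1mM DTT, pH 7.5) received compound, then a probe mix of 5 nM fluorescein-DNA and 100nM Texas-615-DNA. Fluorescence polarization was read for both dyes.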
A549 tox = Nrf2 qHTS screen for inhibitors: counterscreen for cytotoxicity. AID 504648, 2011. hit rate 0.16% among 390,000. Potency, µM (highest dose often 46 µM), without a hit: top-dose activity change, negative = cytotoxicity, usual class: inhibitors. A549 ARE-Fluc cells, CellTiter-Fluor viability, 18-24 h; further: potency means the concentration at half of the fitted maximal effect; on the % scale 0 is the no-effect control and ±100 the full control effect
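A549 ARE_Fluc cells in 5% FBS OPTI-MEM were exposed to compounds in concentration-response for 18-24 h at 37 deg C. Viability was read by CellTiter-Fluor fluorescence (Ex 405/Em 525) after 30 min, before the luciferase read.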
Nrf2 block = Nrf2 qHTS screen for inhibitors. AID 504444, 2011. Potency, µM (series often up to 46 µM), for inactives: at the highest dose activity change, negative = inhibition, actives largely listed as inhibitors. hit rate 2.1% among 360,000. A549 ARE-Fluc reporter, luciferase luminescence, 18-24 h; further: potency means the concentration at half of the fitted maximal effect; on the % scale 0 is the no-effect control and ±100 the full control effect; nearly all actives have a fitted effect of over 60% in size
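Nrf2 activity is the BugLite luminescence, read 15 min after reagent at room temperature, following CellTiter-Fluor cytotoxicity readout (30 min, 37C). Compound titrations were applied for 18-24 h to 5000 A549 ARE_Fluc cells/well in 5% FBS OPTI-MEM.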
Nrf2 activator = qHTS of Nrf2 Activators | AID 624171, 2012 | AREc32 ARE-luciferase reporter (MCF7-derived line), luminescence, 24 h | Potency, µM (highest dose often 46.1 µM), for inactives: at the highest dose activation, hits mostly activators | hit rate 0.31% among 410,000; further: potency means the concentration at half of the fitted maximal effect; % of control where 0% means no effect; nearly all actives have a fitted effect of over 65% in size
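ARE-driven firefly luciferase activity in AREc32 cells measured after a 24 hr compound exposure at 37 deg C, using Steady-Glo reagent and a 30 min room-temperature hold.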
LDHA block = qHTS assay for inhibitors of human lactate dehydrogenase; L-lactate dehydrogenase A chain (Homo sapiens), P00338; purified LDHA, NADH/diaphorase-resazurin fluorescence; stronger effect = lower value; activity change, % (values are at about 110 or 230 µM); hit rate 0.15% among 480,000; AID 1347041, 2019; in the data active means activity change below about -30%; inconclusive means mostly about -25% to -30%;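 further: plate controls were DMSO wells for no effect and wells without enzyme for full effect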
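Enzyme activity of human lactate dehydrogenase 5 (2 nM; 0.06 mM NADH, 0.2 mM pyruvate, 5 min, RT) is measured via a resazurin/diaphorase fluorescence readout of residual NADH.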
12-LOX inh = Primary qHTS assay for inhibitors of human arachidonate 12S-lipoxygenase (ALOX12): Round 2. AID 1671190, 2021. Polyunsaturated fatty acid lipoxygenase ALOX12 (Homo sapiens), P18054. Potency, µM (series often up to 108 µM), without a hit: at the highest dose activity change, negative = inhibition, usual class: inhibitors. purified 12hLO, xylenol orange hydroperoxide absorbance. hit rate 1.1% among 580,000; further: potency means the concentration at half of the fitted maximal effect; on the % scale 0 is the no-effect control and ±100 the full control effect
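Hydroperoxide product was detected by ferrous iron/xylenol orange as the 573 to 405 nm absorbance ratio. Arachidonic acid at 40 uM (final) was turned over for 30 min at room temperature by 150 nM human 12hLO, pH 7.0 Hepes buffer, after 15 min compound preincubation.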
Numbers without * were called inactive. This is a sample that favours compounds with a hit; in the whole collection about 2.7% have one here. Unless noted, the call rests on the fitted dose curve; in most records, active means well fitted curve in the direction sought with a large enough effect; inconclusive means small, poorly fitted or top-dose-only effect, or another doubt; inactive means no such curve, though single readings can be large; an effect the other way counts as inactive or inconclusive.

How did Cc1cc(-c2ccccc2)cc(-c2ccccc2)[n+]1C do in these assays?
ERG Ets-DNA blk: 5%; A549 tox: -12%; Nrf2 block: 12µM*; Nrf2 activator: 0%; LDHA block: -6; 12-LOX inh: -7%

How did NS(=O)(=O)c1cccc(C(=O)NC2CCSc3ccccc32)c1 (stereo not given) do in these assays?
ERG Ets-DNA blk: 5%; A549 tox: 3%; Nrf2 block: 2%; Nrf2 activator: 1%; LDHA block: -2; 12-LOX inh: -6%

What do the screens show for `COc1ccc(S(=O)(=O)n2ccc(-c3ccc4c(c3)CCC(C)(C)O4)n2)cc1`?
ERG Ets-DNA blk: -4%; A549 tox: 0%; Nrf2 block: 13µM*; Nrf2 activator: 0%; LDHA block: -9; 12-LOX inh: -5%

How did CC(=O)c1c(C)[nH]c(C(=O)COC(=O)COc2ccccc2)c1C do in these assays?
ERG Ets-DNA blk: 10%; A549 tox: -3%; Nrf2 block: -1%; Nrf2 activator: 0%; LDHA block: -7; 12-LOX inh: 2%

What do the screens show for `COc1ccc(Br)cc1CN1CCN(C(=O)c2ccco2)CC1`?
ERG Ets-DNA blk: -10%; A549 tox: 5%; Nrf2 block: -11%; Nrf2 activator: 0%; LDHA block: -18; 12-LOX inh: 0.5µM*

What do the screens show for `COc1ccccc1NS(=O)(=O)c1ccc2oc(SCC(=O)N(C)C)nc2c1`?
LDHA block: 5; 12-LOX inh: -1%

How did C=CCNc1nc(C(=O)OCc2ccc(C#N)cc2F)cs1 do in these assays?
LDHA block: 3; 12-LOX inh: inconclusive

How did COC(=O)c1ccsc1NC(=O)CSc1nnnn1Cc1ccccc1 do in these assays?
ERG Ets-DNA blk: 1%; A549 tox: 6%; Nrf2 block: -7%; Nrf2 activator: 7.9µM*; LDHA block: -4; 12-LOX inh: 10%

Results for O=C(CN1C(=O)/C(=C/c2ccco2)SC1=S)Nc1ccc(O)c(C(=O)O)c1 ?
ERG Ets-DNA blk: -3%; A549 tox: -1%; Nrf2 block: inconclusive; Nrf2 activator: -1%; LDHA block: -1; 12-LOX inh: inconclusive

What do the screens show for `COc1cccc(-c2nc(C(N)=O)c3[nH]c(=O)n(-c4cccc(Cl)c4)c3n2)c1OC`?
ERG Ets-DNA blk: 15%; A549 tox: 3%; Nrf2 block: -1%; Nrf2 activator: 5%; LDHA block: 6; 12-LOX inh: 12%

What do the screens show for `COc1ccccc1Oc1c(C)oc2cc(OCC(=O)O)ccc2c1=O`?
LDHA block: -9; 12-LOX inh: inconclusive

What do the screens show for `Oc1ccc(NCc2ccc(OCc3ccccc3Cl)cc2)cc1`?
ERG Ets-DNA blk: inconclusive; A549 tox: inconclusive; Nrf2 block: inconclusive; Nrf2 activator: 7.9µM*; LDHA block: 17; 12-LOX inh: inconclusive

What do the screens show for `COc1cc(/C=C/C(=O)C23CC4CC(CC(C4)C2)C3)cc(Br)c1O`?
LDHA block: 3; 12-LOX inh: inconclusive

How did Cc1ccc(S(=O)(=O)Nc2ccccc2O)cc1 do in these assays?
LDHA block: 8; 12-LOX inh: -22%

Results for FC(F)(F)c1cnc(N2CCc3sccc3C2)c(Cl)c1 ?
LDHA block: 4; 12-LOX inh: -69%

How did NS(=O)(=O)c1ccc(N/N=C/C(Cl)=C/c2ccccc2)c([N+](=O)[O-])c1 do in these assays?
LDHA block: 2; 12-LOX inh: inconclusive

What do the screens show for `O=C(O)C1Nc2c(Cl)cc(Cl)c(Cl)c2C2C=CCC12` (stereo not given)?
ERG Ets-DNA blk: 3%; A549 tox: -2%; Nrf2 block: 5%; Nrf2 activator: -1%; LDHA block: 13; 12-LOX inh: 3.2µM*
